Drawing on PubChem BioAssay AID618 (Sanford-Burnham Center for Chemical Genomics, 2007), this text covers outcome for 82 compounds.

Hit rate of the full screen: of about 87,000 compounds, about 540 (0.62%) were called active. The rule behind the calls is not given here. The sample as a whole holds a higher share of actives than the screen did. Results with a measured potency or affinity are listed apart.

The assay can be described thus: MT1-MMP gene expression reporter suppression – cell-based, luciferase reporter, luminescence (AID 618).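 Note: actives suppress MT1-MMP promoter-driven transcription so potencies describe inhibitors.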 Conditions: MT1-MMP promoter luciferase reporter cells.
On to `Cc1cnc(NC(=O)COc2cccc3c2OC(C)(C)C3)s1`, for which the compound was classed as inactive.

Regarding `CC1CC(C)(C)NC(=O)O1` (configuration not stated), the compound was classed as inactive.

For the compound `O=C(NCC(c1cccnc1)N1CCOCC1)c1ccc2c(c1)OCO2` (configuration not stated), the result was inactive.

With `Cc1cc(NC(=O)COC(=O)c2n[nH]c3ccccc23)no1`, the compound was classed as inactive.

Turning to `Cc1cc(OC(=O)c2ccco2)c2c(C)cc(=O)oc2c1`, the compound was classed as inactive.

On to `CCN(CC)c1ccc2c(c1)OC(N)=C(C#N)C2c1cccnc1` (configuration not stated), for which the outcome was active.

On to `Cc1cccc(NC(=O)c2cnc3ccccn3c2=O)c1`, for which the call was inactive.

Turning to `CC(C)N(CCCNC(=O)CC1Oc2ccccc2NC1=O)Cc1ccccc1` (configuration not stated), the compound was classed as inactive.

On to `Cc1nc2ccc(N)cc2s1`, for which the result was inactive.

On to `CCOc1cccc(CNn2cnnc2)c1OCc1ccccc1`, for which the result was inactive.

As for `Cc1c(C(=O)OC(C)CCN(C)C)oc2ccccc12` (configuration not stated), the call was inactive.

For the compound `Cc1sc(NC(=O)c2ccccc2)c(C(=O)NC(C)C)c1C`, the result was inactive.

On to `COc1ccc(CCNc2nnc(Sc3nnnn3-c3ccccc3)s2)cc1OC`, for which the call was active.

On to `C=C(c1ccc(OC)cc1)c1ccc(OC)cc1`, for which the compound was called inactive.

On to `COc1ccc(C2C(=O)N(C3CCCCC3)CC(=O)N2Cc2ccc3c(c2)OCO3)cc1` (configuration not stated), for which the compound was classed as inactive.

With `CC1(C)CC(=O)C2=C(C1)Nc1ccccc1NC2c1cccnc1` (configuration not stated), the compound was classed as inactive.

Consider `Cn1c(SCc2ccon2)nc2ccccc2c1=O`, for which the outcome was inactive.

Turning to `CCN(CC)CCCNC(=O)c1sc2nc(-c3ccc(F)cc3)cn2c1C`, the compound was called inactive.

On to `Cc1cc(NC(=O)c2cc(Cl)ccc2Cl)no1`, for which the compound was classed as inactive.

With `Cc1nnc(NC(=O)C2COc3ccccc3O2)s1` (configuration not stated), the compound was classed as inactive.

Take `O=C(C1CCCN(Cc2ccccc2)C1)N1CCc2ccccc2C1` (configuration not stated): the compound was called inactive.

Consider `Cc1cc(C)nc(Sc2ccc3nnc(C(F)(F)C(F)(F)C(F)(F)F)n3n2)n1`, for which the result was inactive.

Regarding `COc1ccc(C(=O)C(CN2CCOCC2)c2ccccc2)cc1F` (configuration not stated), the call was inactive.

As for `CCOC(CNC(=O)c1cccn2c(=O)c3cc(Cl)ccc3nc12)OCC`, the compound was classed as inactive.

Consider `COc1ccc(-c2nc(-c3ccccc3)no2)c(OC)c1`, for which the result was active.

As to `CC1(C)CC(=O)C2=C(C1)Nc1ncnn1C2c1ccccn1` (configuration not stated), the compound was classed as inactive.

For `c1ccc(OCCn2c(-c3ccco3)nc3ccccc32)cc1`, the compound was called inactive.

For `Cc1cc(C)n(CC(O)Cn2ccc3ccccc32)n1` (configuration not stated), the compound was classed as inactive.

With `CCC(=O)Nc1ccc2c(c1)C(=O)N(C1CCCCC1)C2=O`, the result was inactive.

Regarding `Cc1ccc(-c2nc(N/N=C/c3cccnc3)c3ccccc3n2)cc1`, the outcome was inactive.

Consider `COc1ccccc1C(=O)N1CCN(c2cccc(C(F)(F)F)c2)CC1`, for which the compound was classed as active.

As for `O=C(COc1ccc(CO)cc1)Nc1ccc(F)cc1`, the compound was called inactive.

Regarding `CCOC(=O)Nc1cccc(Nc2ccccc2)c1`, the call was inactive.

`COc1cccc(-c2noc(-c3cccnc3)n2)c1`: the result was inactive.

For `COc1cc(OC)cc(C(=O)Nc2nc3ccccc3[nH]2)c1`, the call was inactive.

For `O=C(NCCc1nc2ccccc2[nH]1)c1ccc(F)cc1`, the call was inactive.

For `CCOC(=O)c1c(C)sc2c1N(C(=O)CN(CC)CC)c1cc(Cl)ccc1S2`, the result was inactive.

Turning to `CCOC(=O)c1cnn(CCOC(=O)Cc2cccs2)c1NC(=O)Cc1cccs1`, the outcome was inactive.

As for `COc1ccc(-c2cn3cc(C)ccc3n2)cc1OC`, the result was inactive.

Consider `COc1ccc(CCn2c(N3CCN(C)CC3)nc3c2c(=O)[nH]c(=O)n3C)cc1`, for which the compound was called inactive.

In the case of `c1ccc2c(c1)c1c3n2CCNC3CCC1` (configuration not stated), the call was inactive.

As for `O=S(=O)(NCc1ccc(Cl)cc1)c1cnc[nH]1`, the call was inactive.

As for `C#CC[N+]1(CC#Cc2ccccc2)CCOCC1`, the outcome was inactive.

For `O=C(NCC(c1cccs1)N1CCOCC1)c1ccco1` (configuration not stated), the outcome was inactive.

For the compound `N#CC1(Nc2ccccc2)C(=O)Nc2ccccc21` (configuration not stated), the compound was called inactive.

In the case of `C=CCNc1nc(N(c2ccccc2)c2ccccc2)nc(-n2ccnc2)n1`, the result was inactive.

On to `CCC(SCC(=O)OC)C(=O)Nc1nnc(C(C)C)s1` (configuration not stated), for which the call was inactive.

As to `Cc1ccc(NC(=O)c2cccs2)cc1`, the outcome was inactive.

As to `CCOC(=O)CCc1c(C)n(CC)c2cc(-c3ccccc3OC)nn2c1=O`, the compound was called inactive.

With `COc1ccc(-c2noc(-c3cccc(Cl)c3)n2)cc1OC`, the compound was called inactive.

Consider `O=C(CN1CC(c2ccccc2)CC1=O)OCc1ccccc1F` (configuration not stated), for which the compound was classed as inactive.

In the case of `CN(C)CCCNC(=O)c1ccc(-c2ccccc2)cc1`, the outcome was inactive.

With `COc1ccc(CNC(=O)c2ccc3c(c2)N(C)C(=O)CS3=O)cc1` (configuration not stated), the outcome was inactive.

For the compound `O=C(Nc1ccc(NC(=O)C2CC2)nc1)c1ccco1`, the compound was called inactive.

As for `O=c1c2ccccc2nc2n1CCCCC2`, the outcome was inactive.

Take `Cc1c(NC(=O)c2cc(C(C)C)on2)c(=O)n(-c2ccccc2)n1C`: the compound was called inactive.

With `COc1ccc(Nc2nc(N3CCCC3)c3ccccc3n2)cc1`, the compound was called inactive.

As for `COc1ccccc1/C=N/n1c(C)nnc1-n1nc(C)cc1C`, the compound was called inactive.

`COc1cc(C(=O)N/N=C\c2ccccc2)c([N+](=O)[O-])c(OC)c1OC`: the compound was called inactive.

For `CC(=O)Nc1cc(-c2ccc(Cl)cc2)nn1-c1ccccc1`, the result was inactive.

Regarding `COc1ccc(NC(=O)c2nc3nccc(C)n3n2)cn1`, the result was inactive.

For `COc1ccc(CCN(C(=O)c2ccccc2)C2=CC3CCC(C2)N3C)cc1OC` (configuration not stated), the outcome was inactive.

Consider `Nc1cc(=O)[nH]c(SCc2nc3ccccc3n2Cc2ccccc2)n1`, for which the result was inactive.

As for `COC(=O)c1ccccc1NC(=O)C1CC=CCC1C(=O)O` (configuration not stated), the compound was called inactive.

For `O=C(Nc1ccccc1C(=O)N1CCN(c2ccccc2)CC1)c1ccco1`, the outcome was inactive.

On to `CCOC(=O)c1c(N)sc(C(=O)Nc2ccc3c(c2)OCO3)c1C`, for which the call was active.

Turning to `Cc1ccc(NC(=O)Cc2cn3ccsc3n2)nc1`, the compound was called inactive.

Consider `CCOC(=O)N1CCN(C(=O)c2ccccc2-c2ccccc2)CC1`, for which the outcome was active.

Turning to `CCOc1ccccc1N1CC(C(=O)N2CCc3ccccc3C2)CC1=O` (configuration not stated), the compound was called inactive.

`CCN(CC)CCNC(=O)c1sc2nc(-c3ccccc3)cn2c1C`: the outcome was inactive.

With `Cn1c(=O)c2c(ncn2CC(=O)N2CCN(c3ccccc3F)CC2)n(C)c1=O`, the result was inactive.

For the compound `COc1cccc(-c2cc(C(=O)N3CCCCCC3)no2)c1`, the call was inactive.

Take `CC(=O)Nc1ccc(-c2cn3ccsc3n2)cc1`: the outcome was inactive.

`O=C(CSc1nnc(Cc2cccs2)n1Cc1ccco1)Nc1ccc(Cl)cc1Cl`: the call was inactive.

Turning to `Fc1ccc(Nc2nc(N3CCOCC3)c3ccccc3n2)cc1`, the call was inactive.

As for `COc1cccc(NC(=O)C(=O)N2CCOCC2)c1`, the call was inactive.

Regarding `O=C(O)C1CCN(S(=O)(=O)c2ccc(Oc3ccccc3)cc2)CC1`, the compound was classed as inactive.

For the compound `Cc1cc(C(=O)COC(=O)c2n[nH]c3ccccc23)c(C)n1CC1CCCO1` (configuration not stated), the result was inactive.

Regarding `C=C(C)Cn1c(CCNC(=O)C(C)(C)C)nc2ccccc21`, the compound was called inactive.

For the compound `Cc1cc(C(=O)Nc2nc3c(s2)CCCC3)no1`, the outcome was inactive.

Turning to `COCCn1c(C)cc(C(=O)COc2nc3ccccc3nc2C)c1C`, the result was inactive.

On to `C=CCNc1ncnc2c1cnn2-c1ccc(Cl)cc1`, for which the compound was classed as inactive.
